Rows were chosen to be rich in hits. Some 28% of all compounds tested hit in one or more screens of this group.
CYP2C19 inh = human CYP2C19 inhibition; CYP2C19 Supersomes, luciferin-H EGE luminescence, 30 min; inhibition, % at 5 µM; 96,000 tested, 21% active;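 active = CYP2C19 inhibition above a set limit at 5 µM in the primary screen, cut at about 50% in these data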;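 note: plate controls were negative control wells for no effect and 2.5 mM tranylcypromine positive control for full effect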
Target sequence (P33261 whole entry, looked up): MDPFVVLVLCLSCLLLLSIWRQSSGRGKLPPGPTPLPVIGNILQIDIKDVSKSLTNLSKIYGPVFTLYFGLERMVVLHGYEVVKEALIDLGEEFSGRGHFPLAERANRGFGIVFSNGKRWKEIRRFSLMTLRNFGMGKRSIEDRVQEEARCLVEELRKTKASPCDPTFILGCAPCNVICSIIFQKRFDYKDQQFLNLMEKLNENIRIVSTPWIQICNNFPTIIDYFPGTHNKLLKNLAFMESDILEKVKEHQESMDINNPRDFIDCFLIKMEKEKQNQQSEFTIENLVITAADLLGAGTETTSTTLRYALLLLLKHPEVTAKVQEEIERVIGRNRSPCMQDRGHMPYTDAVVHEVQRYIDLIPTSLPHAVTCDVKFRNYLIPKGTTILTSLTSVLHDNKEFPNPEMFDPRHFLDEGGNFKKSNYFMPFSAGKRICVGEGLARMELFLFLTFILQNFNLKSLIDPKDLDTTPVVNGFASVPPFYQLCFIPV
PTK2B oligo ant = blocks oligomerization of human Pyk2 in cells; Q293 cells, Pyk2 FERM NanoBiT luminescence; hits give low values; z-score (the deposit names both 25 µM and 10 µM); 99,000 tested, 0.83% active; AID 1347419;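 active = Z-score of -3 or lower, scaled per plate to the spread of control and sample wells; inactive = z-score above -3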;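 note: negative z-score means lost luminescence so less FERM oligomerization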
CYP2C9 inhib = inhibitors of human CYP2C9; inhibition, % at 5 µM; AID 777; P11712; CYP2C9 Supersomes, luciferin-H conversion, luminescence; 96,000 tested, 20% active;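 active = blocking of liver enzyme CYP2C9 beyond about 50% at 5 µM, limit read from the data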
CYP2C9 activ = activators of human CYP2C9; P11712; recombinant CYP2C9, luciferin-H conversion, luminescence; hits give high values; factor 1 = untreated enzyme, 0 = blocked; activation factor at 5 µM; 96,000 tested, 1.4% active;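 active = activation factor of 2 or more for CYP2C9 at a 5 µM dose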;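 note: 0 = sulfaphenazole-blocked wells and 1 = vehicle-only wells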
CYP2C19 activ = increases human CYP2C19 enzyme activity | 96,000 tested, under 10 active | recombinant CYP2C19, luciferin-H EGE luminescence; hits give high values; 0 = fully inhibited enzyme, 1 = untreated enzyme | activation factor at 5 µM;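 active = activation factor of at least 2 at 5 µM in the primary screen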;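 note: 0 = wells with 2.5 mM tranylcypromine and 1 = vehicle-only wells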
Numbers without * were called inactive; nt = no result given.

SMILES | CYP2C19 inh | PTK2B oligo ant | CYP2C9 inhib | CYP2C9 activ | CYP2C19 activ
C=CCNC(=O)c1onc(CSc2cccc3ccccc23)c1C(=O)O | 59* | nt | 94* | 0.1 | 0.4
CCn1nnnc1SCC(=O)Nc1cc(OC)cc(OC)c1 | 3 | -0.18 | 4 | 1 | 1
CCn1c(C(O)c2cccc(OC)c2OC)nc2ccccc21 (stereo not drawn) | 87* | 0.37 | 27 | 0.7 | 0.1
CCCC(C(=O)NCc1ccco1)N(C(=O)CNS(=O)(=O)c1ccc(Cl)cc1)C1CCCC1 (stereo not drawn) | 92* | 1.3 | 80* | 0.2 | 0.1
C=CCN1C(=O)C(O)(CC(=O)c2ccccc2)c2ccccc21 (stereo not drawn) | 75* | 1.4 | 38 | 0.6 | 0.3
CCC(Sc1nc2ccccc2s1)C(=O)Nc1nnc(C)s1 (stereo not drawn) | 27 | 0.37 | 67* | 0.3 | 0.7
CCCN(CC1CC1)C(=O)COC(=O)c1[nH]c(C)c(C(=O)OCC)c1C | 60* | 0.07 | 44 | 0.6 | 0.4
CC(=O)Nc1ccc(S(=O)(=O)N2CCN(CCCOc3ccccc3Cl)CC2)cc1 | 68* | -1.2 | 48 | 0.5 | 0.3
O=C(N/N=C\c1ccc(Sc2ccccn2)o1)c1cccc(F)c1 | 59* | -1.3 | 60* | 0.4 | 0.4
COC(=O)c1ccc(NC(=O)C2CC(=O)N(c3ccc(C)cc3)C2)cc1 (stereo not drawn) | nt | 0.16 | nt | nt | nt
COc1cccc(NC(=O)CCN2CCC(C(N)=O)CC2)c1 | -4 | -0.16 | -16 | 1.2 | 1
O=C(CSc1cccc(C(F)(F)F)c1)N1CCN(S(=O)(=O)c2ccccc2)CC1 | 59* | 0.55 | 10 | 0.9 | 0.4
CCCc1cc(N2CCN(c3ccccn3)CC2)n2nc(C)c(-c3ccccc3)c2n1 | 19 | 1.1 | 54* | 0.5 | 0.8
COc1ccc(N2CCN(S(=O)(=O)c3cccs3)CC2)cc1 | 77* | -1.1 | 36 | 0.6 | 0.2
CCOC(=O)Nc1nnc(CCc2ccccc2)s1 | 44 | 0.02 | 62* | 0.4 | 0.6
CCOc1ccccc1N1CCN(C(=O)C(F)(F)F)CC1 | 24 | -0.31 | 10 | 0.9 | 0.8
CCC(C)(C)NC(=O)Cc1ccc(C)cc1 | 44 | 0.03 | 6 | 0.9 | 0.6
Cc1ccc(S(=O)(=O)n2ccc(-c3ccc(OCc4c(F)cccc4Cl)cc3)n2)cc1 | nt | -0.67 | nt | nt | nt
Clc1cccc(CSc2nc3ccncc3[nH]2)c1 | 100* | nt | 76* | 0.2 | 0
Cc1cc(C(=O)OC(C)C(=O)Nc2nc(-c3ccccc3)cs2)c(C)o1 (stereo not drawn) | 89* | -0.35 | 96* | 0 | 0.1
CC(C)C(=O)Nc1cccc(C(=O)NCc2ccc3c(c2)OCO3)c1 | nt | 1.3 | nt | nt | nt
Cc1cccc(N2CCN(c3cccc(C)c3)C2c2cccnc2)c1 | 47 | -0.32 | 21 | 0.8 | 0.5
NC(=O)c1ccc(-n2nnnc2Oc2ccccc2)cc1 | 22 | 1.7 | 3 | 1 | 0.8
O=C(CN1C(=O)COc2ccc(Cl)cc21)N1CCc2ccccc21 | 23 | 0.44 | 27 | 0.7 | 0.8
O=C(Nc1nnc(-c2ccc3c(c2)CCCC3)o1)c1ccccc1 | 3 | nt | 31 | 0.7 | 1
SMILES | CYP2C19 inh | PTK2B oligo ant | CYP2C9 inhib | CYP2C9 activ | CYP2C19 activ
COC(=O)c1sc(NC(=O)COc2ccc(C)cc2)nc1C | 34 | -0.27 | 60* | 0.4 | 0.7
CCNC(=O)CC1C(=O)N(c2ccc(F)cc2)C(=O)N1CCC(C)C (stereo not drawn) | 11 | 0.94 | -5 | 1 | 0.9
CCCC(=O)Nc1ccc(NC(=O)c2ccco2)c(OC)c1 | 34 | -0.63 | 71* | 0.3 | 0.7
Cc1nc(SCC#N)c2c(C)c(C)sc2n1 | -12 | 0.67 | -18 | 1.2 | 1.1
CCn1c(SCC(=O)Nc2cccc(C)c2)nc2c(c1=O)SC(C)C2 (stereo not drawn) | 39 | nt | 75* | 0.2 | 0.6
CCOC(=O)C1CCCN(CCC(=O)Nc2ccccc2)C1 (stereo not drawn) | 14 | 0.39 | 8 | 0.9 | 0.9
ON1C(c2ccccc2C(F)(F)F)N(O)[C@H]2CCCC[C@H]21 (stereo partly drawn) | 24 | 0.6 | -2 | 1 | 0.8

High-throughput results deposited in PubChem BioAssay by Sanford-Burnham Center for Chemical Genomics.
